# Compounds with a hit are over-represented: about 19% of the library has one in this group of screens.
# TDP1 cell noCPT – qHTS for Inhibitors of human tyrosyl-DNA phosphodiesterase 1 (TDP1): qHTS in cells in absence of CPT. DT40 Tdp1-/- hTDP1 cells, no CPT, ATP luminescence, 48 h. Potency, µM (doses to about 46.2 µM), without a hit: top-dose activity change, negative = growth inhibition, hits mostly inhibitors. 15% of 420,000 active; note: potency is the fitted concentration of half-maximal effect; nearly all actives have a fitted effect of over 55% in size
#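 No-CPT arm: Tdp1-/-;hTDP1 DT40 cells (400/well) plus compounds, incubated ≥48 hr at 37 °C. Readout CellTiter-Glo luminescence.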
# IL1B secr inh – blocks inflammasome-driven IL-1 beta release | THP-1 LPS/ATP IL-1B secretion, AlphaLISA, 16 h; active compounds read low | activity change, % at 57.5 µM | 4.7% of 360,000 active | AID 743279; in the data active = activity change below about -50%; inconclusive = mostly about -30% to -49%
#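 Secreted IL-1B measured by AlphaLISA bead assay after 16 h compound exposure of THP-1 cells; compounds (final up to 57.5 uM) added 1 h before LPS (250 ng/mL) and ATP (1.25 mM) stimulation; lower signal means less secretion.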
# HT1080-NT tox – kills 2HG-producing HT-1080-NT fibrosarcoma cells; HT-1080-NT fibrosarcoma viability, CellTiter-Glo ATP luminescence, 48 h; Potency, µM (highest dose often 46.1 µM), for inactives: at the top dose activity, negative = less viability, hits mostly cytotoxic; 1.6% of 360,000 active; AID 686970;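 note: NT is the 2HG producing partner of a matched IDH1 knockdown line; potency is the fitted concentration of half-maximal effect; 0% = DMSO-treated cells and -100% = media-only wells without cells; nearly all actives have a fitted effect of over 55% in size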
#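 Viability by CellTiter-Glo luminescence after 48 h compound exposure at 37C of HT-1080-NT cells (750/well, RPMI, 5% FBS). % activity scaled between DMSO wells and medium-only wells, then curve-fitted and categorized by curve class.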
# HT1080 IDH1KD tx – kills HT-1080 cells with IDH1 knockdown. AID 686971. Potency, µM (highest dose often 46.1 µM), inactives show at the highest dose activity, negative = toxicity, hits mostly cytotoxic. 2% of 360,000 active. HT-1080 IDH1 knockdown viability, ATP luminescence, 48 h;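 note: potency is the fitted concentration of half-maximal effect; 0% = DMSO wells and -100% = cell-free medium wells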
#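 Viability of IDH1-knockdown HT-1080 fibrosarcoma cells was assessed by CellTiter-Glo after 48 h at 37 °C with titrated compound; concentration-effect curves were classified by fit quality and response size.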
# DT40 TDP1 CPT – DT40-hTDP1 cell growth loss with CPT | 12% of 420,000 active | AID 686979 | Potency, µM (highest dose often 46.2 µM), for inactives: top-dose activity change, negative = growth inhibition, usual class: inhibitors | chicken DT40 Tdp1-/-;hTDP1 cells + 20 nM CPT, ATP luminescence, 48 h; note: potency is the fitted concentration of half-maximal effect; nearly all actives have a fitted effect of over 55% in size
#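 Cell growth measured by CellTiter-Glo luminescence after a minimum 48 h, 37 C compound exposure with 20 nM CPT in Tdp1-knockout DT40 cells stably expressing hTDP1, seeded 400/well; qHTS titration format.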
# The depositor's hits bear a star; u = inconclusive; x = not tested or not shown. Unless noted, calls come from the whole dose curve; as a rule, active = well fitted curve in the direction sought with a large enough effect; inconclusive = small, poorly fitted or top-dose-only effect, or another doubt; inactive = no such curve, though single readings can be large; an effect the other way counts as inactive or inconclusive. Unless noted, % is set by controls: 0 for no effect and ±100 for the full control effect.
SMILES,TDP1 cell noCPT,IL1B secr inh,HT1080-NT tox,HT1080 IDH1KD tx,DT40 TDP1 CPT
O=C(Cn1nc(C(=O)O)c2ccccc2c1=O)Nc1cc(S(=O)(=O)N2CCCCC2)ccc1Cl,0%,4,-2%,-4%,-11%
Cc1nnc(NC(=O)c2cccc(S(=O)(=O)N3CCc4ccccc43)c2)s1,-23%,18,-18%,-19%,4%
Oc1ccccc1C1CC(c2cccs2)=NC(c2ccc(Cl)cc2)N1 (stereo not drawn),4.1µM*,u,u,u,21µM*
COc1cc(CN2CCc3nnc(C(NS(C)(=O)=O)C(C)C)n3CC2)ccc1F (stereo not drawn),-7%,x,x,x,13%
O=C(Nc1ccc(F)cc1)c1ccc2c(=O)n3c(nc2c1)CCCCC3,16µM*,-14,1%,3%,u
Cc1ccc(C(=O)N(CC(=O)NC2CCCCC2)c2ccccc2C)s1,23µM*,-22,7%,-5%,u
O=C(Nc1ccccc1Oc1ccccc1)c1cnccn1,-16%,20,-2%,0%,-10%
Cc1cccc(NC(=S)NCCO)c1C,-3%,18,18%,15%,-11%
Cc1oc(-c2ccccc2F)nc1Cn1c(SCc2ccccc2F)nc2ccncc21,15µM*,x,x,x,u
COc1ccc(-c2csc(NC(=O)c3ccccc3NS(=O)(=O)c3ccc(C)cc3)n2)cc1,15µM*,-21,u,u,u
CC(C)c1nc(SCC(=O)N2CCCCCC2)c2c(=O)n(C)c(=O)n(C)c2n1,u,-1,8%,9%,u
CCc1cnc2c(c1SC(C(C)=O)C(=O)N(C)C)c(=O)n(C)c(=O)n2C (stereo not drawn),u,x,x,x,23µM*
Cc1ccc2cc(CN(CC3CCCO3)C(=O)c3cccs3)c(=O)[nH]c2c1 (stereo not drawn),u,-7,8%,0%,-2%
CC1CCN(CCCCOc2ccc([N+](=O)[O-])cc2)CC1,-22%,-11,0%,9%,16%
Cc1cc(Br)c2nc(-c3ccccc3)c(Cc3cccc(Cl)c3)n2c1,u,5,8%,3%,u
COc1ccc(-c2ccc(CN3C(C(C)C)C(=O)N(Cc4cn(CC5CCCCC5)nn4)CCS3(=O)=O)cc2)cc1OC (stereo not drawn),1.6µM*,u,-5%,-13%,u
CCC(Sc1nc2ccncc2[nH]1)C(=O)Nc1ccc(C)c(Cl)c1 (stereo not drawn),u,39,10%,0%,-2%
Cc1ccc(-c2csc(NC(=O)CSc3nc(C)cs3)n2)cc1,16µM*,-15,2%,-4%,u
CN(C)c1ccc(/C=C/c2ccnc3ccccc23)cc1Cl,10µM*,x,x,x,u
Cc1ccc(C(=O)Nc2ccc(N3CCN(C(=O)c4ccco4)CC3)cc2)cc1,-29%,-18,9%,11%,-1%
CSC1=NCCN1C(=O)C12CC3CC(CC(C3)C1)C2,u,-12,-2%,-13%,u
COc1ccc(OCCN2CCOCC2)cc1,5%,16,-1%,12%,6%
CCc1ccccc1NC(=O)c1cc2sc(Cl)cc2n1CC,-19%,x,x,x,-6%
COc1ccc(N=Nc2ccc(O)c3ncccc23)cc1,1.5µM*,93,u,4.6µM*,2.1µM*
C=CCn1nc([N+](=O)[O-])nc1Sc1cccc2cccnc12,4.1µM*,-99*,u,u,5.2µM*

# Assay outcomes from PubChem BioAssay.
